Experimental data: the supplement of paper PMC4466236
The full ranking holds about 33,000 sequences; the median of “E-score (dimensionless, -0.5 to 0.5)” is about -0.058, and the highest 2% start at about 0.35. The sample as a whole holds a higher share of the highest values than the screen did.

The sequences below were run on MvaT (assay: PBM 8-mer E-score (mean of HK and ME arrays) (E-score (dimensionless, -0.5 to 0.5)); higher = stronger relative binding preference).
Summary of the method: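 Full-length P. aeruginosa MvaT carrying an N-terminal glutathione S-transferase tag was tested by protein binding microarray following a previously described protocol. Two universal double-stranded 60-mer arrays, ME and HK, were used, each with a constant 25-mer primer region and a variable 35-mer region covering all 8-mers. The rank-based E-score is the mean of the two arrays, parsed with a custom script. Its range runs from -0.5 to 0.5 for each 8-mer.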

Row | Sequence | PBM 8-mer E-score
1 | AATAATCG | 0.309
2 | ATAGAACG | 0.0944
3 | TGAATAAA | 0.268
4 | CGCTTGCC | -0.327
5 | ATTATCTG | 0.355
6 | AGATATCA | 0.194
7 | ATATTTAG | 0.342
8 | CTTTTCTC | -0.00236
9 | CAGTTATC | 0.131
10 | ACTTAAAG | 0.159
11 | ACACCATA | 0.0603
12 | AAATCTAC | -0.0273
13 | TATATAGA | 0.434
14 | CCTATTAA | 0.249
15 | ATATAACC | 0.37
16 | AAAATATA | 0.43
17 | CAATACTA | 0.172
18 | CCGGGACC | -0.311
19 | TAAAATAA | 0.438
20 | AGAAAGGG | -0.151
21 | CTATATCC | 0.123
22 | ACTTCTGC | 0.0207
23 | TAGTTAGA | 0.178
24 | CTTTTAAA | 0.361
25 | GAGGGATA | -0.0756

Row | Sequence | PBM 8-mer E-score
26 | TCTTATCA | 0.177
27 | AATTGAGC | 0.0577
28 | TCTCCTCA | -0.177
29 | TTTTAAAA | 0.409
30 | AGAAACGG | -0.0989
31 | CTGTATTC | 0.0463
32 | ACCCGTTG | -0.195
33 | CGCAGTCC | -0.172
34 | ATAAATCG | 0.255
35 | GCAGGCGC | -0.28
36 | ATATAGTG | 0.329
37 | CATACGTA | -0.0616
38 | ATATAAGG | 0.31
39 | ATTTAAGC | 0.309
40 | CAAGTATA | 0.373
41 | CATATACC | 0.166
42 | ATTTAATA | 0.411
43 | AACGCTTA | 0.0532
44 | CATTTATA | 0.347
45 | AGTATATA | 0.446
46 | TAATTGTA | 0.305
47 | GCGAATAC | 0.0443
48 | GTATCTTA | 0.194
49 | CTTCGTGC | -0.0984
50 | AGCATATC | -0.0071

Row | Sequence | PBM 8-mer E-score
51 | AAAAATTG | 0.117
52 | CACGTGCA | -0.0519
53 | AGGGCCTG | -0.226
54 | AGTTAAAC | 0.242
55 | CCTGGGCC | -0.238
56 | ATACCCTC | -0.12
57 | AATGTTAA | 0.387
58 | TGCTATAA | 0.285
59 | AACTTTAC | 0.275
60 | AGAAATCA | -0.0327
61 | GAGATAAC | 0.0136
62 | ATATAACG | 0.406
63 | ATTATATG | 0.416
64 | AATACTAA | 0.356
65 | AATATCTC | 0.253
66 | CAATAACC | 0.223
67 | AAGTAATC | 0.186
68 | CGTAATAG | 0.173
69 | AGGATAAG | 0.0764
70 | CCTATTTA | 0.212
71 | GCAATTTA | 0.307
72 | AAAAAGTC | 0.17
73 | AGATCTCC | -0.204
74 | GTGATATA | 0.247
75 | TGGATACA | -0.00533

Row | Sequence | PBM 8-mer E-score
76 | ATAGTATG | 0.21
77 | ACTATACA | 0.241
78 | CAGCGAGC | -0.199
79 | CTAAGTCA | -0.101
80 | GAACTAAA | 0.338
81 | CTTCACTC | -0.239
82 | AGTATAAC | 0.36
83 | CCTAATGA | -0.254
84 | AAAAAGTA | 0.154
85 | TATAATGA | 0.373
86 | AAATTACC | 0.212
87 | CAAATAAA | 0.301
88 | AATATCAT | 0.294
89 | TATTAACA | 0.437
90 | TAAATATA | 0.442
91 | CATATTAA | 0.418
92 | ATATAAAG | 0.382
93 | ATCATTAC | 0.235
94 | CAGATTAA | 0.137
95 | AAGATAAT | 0.287
96 | CATAATGG | 0.178
97 | GAGGGGAC | -0.373
98 | CTTATTGA | 0.22
99 | CTATAGTC | -0.0729
100 | AAATATTA | 0.438

Row | Sequence | PBM 8-mer E-score
101 | ACAATCAA | 0.21
102 | CGGCACAC | -0.0132
103 | AATCATAA | 0.306
104 | AGCGTCGC | -0.197
105 | CTATAAAA | 0.171
106 | CAGGGTTC | -0.251
107 | TGATCTAA | 0.0137
108 | CACTATAG | 0.196
109 | AATATACG | 0.331
110 | AATTACAG | 0.268
111 | ATGTAAAA | 0.247
112 | GTTAATGA | 0.264
113 | AAAGTTAT | 0.36
114 | AGTAGGAT | -0.047
115 | AGATAACC | -0.021
116 | CCGGTAAA | 0.0751
117 | GTTTATTA | 0.407
118 | CCGGCCTA | -0.174
119 | CTATTACA | 0.267
120 | AAGCTCTA | -0.217
121 | GACCATAA | -0.0261
122 | GCGGAGGA | -0.291
123 | AACAATTA | 0.391
124 | ACAGGTCG | -0.216
125 | ATATGTTC | 0.231

Row | Sequence | PBM 8-mer E-score
126 | TATAAATA | 0.426
127 | CTAATAAA | 0.349
128 | CAATATGG | 0.156
129 | CGGTTTCC | -0.194
130 | CTAAATCA | 0.0639
131 | AATATATG | 0.446
132 | ACTATAAC | 0.334
133 | GCGATATA | 0.361
134 | AGTTTATC | 0.144
135 | GATTCTGA | -0.00658
136 | CATTGTAC | 0.151
137 | ACCTTGCG | -0.0997
138 | AACAATCT | 0.0729
139 | ATATACTA | 0.422
140 | CTAGTTTA | 0.306
141 | GTGGCCAA | -0.191
142 | GAAACAAA | 0.271
143 | AAAATAAA | 0.409
144 | CAACCCTG | -0.133
145 | AAAGTATC | 0.211
146 | ATATAGAT | 0.35
147 | CATAGGGA | -0.132
148 | TGCGTCAA | -0.0324
149 | GGCCCACC | -0.28
150 | CATTAAAA | 0.201

Row | Sequence | PBM 8-mer E-score
151 | AATAATGA | 0.361
152 | AAAAAAAA | 0.271
153 | CTTGCAAG | 0.114
154 | AGAATAAA | 0.255
155 | AAACTATA | 0.334
156 | ACCCGGGA | -0.218
157 | AAGTATAC | 0.338
158 | AACTAAAG | 0.202
159 | AAATTAGA | 0.191
160 | GCGACTCC | -0.217
161 | ATGCTCTA | -0.124
162 | TAGATATA | 0.368
163 | GAGCCATA | -0.0175
164 | ATTACTTA | 0.334
165 | ATATATCG | 0.442
166 | AGAATATC | 0.195
167 | ATTATACG | 0.274
168 | CTATTTAC | 0.318
169 | ATTTAAAA | 0.377
170 | AATAGTCG | 0.218
171 | ATATCGAG | 0.208
172 | ATATGTAC | 0.368
173 | AAACTTTG | 0.317
174 | CTCATAAA | 0.0815
175 | AAATGTAG | 0.0975

Row | Sequence | PBM 8-mer E-score
176 | CTTATTGC | 0.178
177 | TCCTAACA | 0.0526
178 | GTCTTCGA | -0.0711
179 | ATATTTGG | 0.177
180 | GAGTTATC | 0.0914
181 | GATTCAGA | -0.0136
182 | ACGTTAAA | 0.256
183 | TATAAGGA | 0.348
184 | ATGATCGG | -0.174
185 | GAATAATA | 0.446
186 | AATTCTAC | 0.188
187 | GCTATATA | 0.402
188 | ATGACTCA | -0.062
189 | ACTTGGAC | 0.0426
190 | ATGTTAAC | 0.363
191 | GTAAATCA | 0.189
192 | GGAATTAA | 0.347
193 | GAAACGGA | -0.164
194 | GACGCGCA | -0.188
195 | CCGAAACA | 0.00391
196 | GAAATAGA | 0.158
197 | TCATCGAA | -0.15
198 | CGAACAAC | 0.0607
199 | AAAACATT | 0.225
200 | CGTAGGTA | -0.029

Row | Sequence | PBM 8-mer E-score
201 | AAATTGTT | 0.351
202 | ATCAGTGA | -0.0827
203 | AAACAAGA | 0.166
204 | ATCGACAC | -0.0169
205 | AAAAAAGG | 0.0491
206 | CAGTAGCA | 0.0532
207 | TAATATTA | 0.474
208 | AATATAGA | 0.365
209 | GTTGTTAA | 0.257
210 | AACTATAG | 0.236
211 | AAAGTTAC | 0.212
212 | GAGCACGA | -0.273
213 | CGAATATC | 0.0677
214 | ACCCGTCG | -0.0362
215 | CAGACGGA | -0.156
216 | ATATTATA | 0.477
217 | CAATATAC | 0.386
218 | CAGTTCAA | 0.0238
219 | AAATAAAC | 0.334
